Measurements from PubChem BioAssay.
Calls of active or inactive are those of the source. Unless noted, no rule for the calls is given here.

Tests used:
[1] = anti-His antibody binders, primary screen, artefact control for SMM control protein annotation, biochemical, small-molecule microarray, 635 nm fluorescence (AID 1128); details: anti-His Alexa647 antibody binding, higher = more signal;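 also: score merges feature fluorescence with signal-to-noise for each printed compound spot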
[2] = test system: Human papillomavirus type 1a E7 protein (residues 1-88); assay: HPV1a E7 small-molecule binders, primary screen, biochemical, small-molecule microarray, residues 1-88, 635 nm (AID 1129); details: small-molecule microarray binding, fluorescence 635 nm; higher = more signal
[3] = molecular target: Focal adhesion kinase 1 (Homo sapiens) (UniProt Q05397); assay: small-molecule microarray binders of FAK, primary screen, biochemical, 635/667 nm fluorescence, BSA, DTT (AID 1130); details: PTK2 binding, 635 nm fluorescence, higher = more signal;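 also: composite of spot emission at 667 nm and signal to noise over triplicate slides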
[4] = test system: Fibrinogen (Alexa647-labelled); assay: fibrinogen binders on compound microarrays, profiling panel, artefact control for SMM control-protein annotation, biochemical, small-molecule microarray, 635/667 nm fluorescence (AID 1131); details: fibrinogen-A647 binding fluorescence, higher = more signal;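 also: z-score merges 667 nm fluorescence with per-spot signal-to-noise over triplicate slides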
[5] = molecular target: Follistatin (Homo sapiens) (UniProt P19883); assay: follistatin binders on small-molecule microarrays, primary screen, biochemical, small-molecule microarray, 635/667 nm fluorescence (AID 1132); details: FST binding, 635 nm fluorescence, higher = more signal
[6] = molecular target: Fibroblast growth factor 2 (Homo sapiens) (UniProt P09038); assay: FGF2 binders on small-molecule microarrays, primary screen, biochemical, small-molecule microarray, 635/667 nm fluorescence (AID 1133); details: small-molecule microarray binding, FGF2, fluorescence 635/667; higher = more signal
[7] = mitochondrial membrane potential change in A549 cells, profiling panel, cell-based, JC-1 fluorescence, basal, 24 h, 100 nL (AID 1138); details: higher = more signal;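 also: A549 lung adenocarcinoma cells under basal conditions with no added stimulus; test concentration not given here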
Lefty1 = Lefty1 binders on small-molecule microarrays, primary screen, biochemical, small-molecule microarray, 635/667 nm fluorescence (AID 1139); details: small-molecule microarray binding, fluorescence 635/667; higher = more signal
[8] = test system: wheat germ agglutinin (Triticum aestivum), Alexa647-labelled; assay: wheat germ agglutinin binders on compound microarrays, profiling panel, artefact control for SMM control-protein annotation, biochemical, small-molecule microarray, 635/667 nm fluorescence (AID 1140); details: WGA-A647 binding, 635 nm fluorescence, higher = more signal;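 also: score merges 667 nm feature emission with signal to noise over triplicate slides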
[9] = molecular target: Luciferin 4-monooxygenase (Photinus pyralis) (UniProt P08659); assay: firefly luciferase enzyme inhibitors, primary screen, biochemical, luminescence, purified enzyme, 2006 set (AID 1141); details: SteadyGlo luminescence, 30 min, higher = more signal, called active from +8 up or from −8 down;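 also: cell-free assay with purified firefly luciferase at 100 ng per well in PBS; test concentration not given here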
[10] = test system: Wnt5a (protein binding on small-molecule microarray); assay: Wnt5a binders on small-molecule microarray, primary screen, biophysical, 635/667 nm fluorescence (AID 1142); details: 635 nm fluorescence, higher = more signal;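 also: fluorescence read at 667 nm with signal to noise per printed feature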
[11] = cell viability in Huh7 cells, primary screen, cytotoxicity control for HCV replication inhibitor project, CellTiter-Glo luminescence, basal, 48 h (AID 1143); details: Huh7 HCV replicon, higher = more signal, called active from +8 up or from −8 down;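 also: Huh7 hepatoma cells carrying a hepatitis C replication reporter with no stimulus; test concentration not given here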
[12] = P. aeruginosa biofilm formation inhibitors, primary screen, PAO1 strain, BacTiter-Glo luminescence, LB-PBS (AID 1144); details: 12 h, higher = more signal
[13] = CREB reporter modulators without forskolin, primary screen, cell-based, PC12, CRE-LacZ reporter, unstimulated (AID 1145); details: no forskolin, luminescence, 4.5 h, higher = more signal, called active from +8 up or from −8 down
[14] = CREB reporter modulators under forskolin, primary screen, cell-based, PC12, CRE-LacZ reporter, forskolin-stimulated (AID 1146); details: luminescence, 4.5 h, higher = more signal, called active from +8 up or from −8 down;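 also: PC12 cells with 6xCRE LacZ reporter stimulated by forskolin 10 µM; beta-galactosidase reporter signal reflecting CREB driven transcription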
[15] = molecular target: Streptavidin (Streptomyces avidinii) (UniProt P22629); assay: streptavidin binders on small-molecule microarray, primary screen, artefact control for SMM compound annotation, biophysical, 635/667 nm fluorescence (AID 1147); details: streptavidin binding, higher = more signal;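 also: signal reflects streptavidin binding to arrayed compounds as a control protein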
[16] = small-molecule binders of probe aInhba, primary screen, biochemical, small-molecule microarray, 635/667 nm fluorescence (AID 1148); details: higher = more signal;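 also: score merges 667nm spot fluorescence with signal-to-noise for antibody binding to printed compounds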
Torsin-1A (Homo sapiens) [17] = molecular target: Torsin-1A (Homo sapiens) (UniProt O14656); assay: torsin A binders from cell lysate, primary screen, small-molecule microarray, wild-type, 635/667 nm (AID 1149); details: COS7 hTOR1A-WT lysate, 635 nm fluorescence, higher = more signal
Torsin-1A (Homo sapiens) [18] = molecular target: Torsin-1A (Homo sapiens) (UniProt O14656); assay: small-molecule binders of mutant TOR1A in lysate, primary screen, cell lysate, small-molecule microarray, COS7 lysate, 635/667 nm fluorescence (AID 1150); details: COS7 hTOR1A mutant lysate, 635 nm fluorescence, higher = more signal;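 also: score pools 667 nm emission and signal to noise measuring lysate protein binding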
[19] = test system: Sonic hedgehog protein (Shh); assay: small-molecule binders of Shh protein, primary screen, biochemical, small-molecule microarray, 635/667 nm fluorescence (AID 1151); details: small-molecule microarray binding, 635 nm fluorescence; higher = more signal;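 also: Shh protein binding to compounds spotted on small-molecule microarray slides; score combines spot fluorescence intensity with signal-to-noise across triplicate slides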

Luciferin 4-monooxygenase (Photinus pyralis), sequence (P08659 whole entry, looked up): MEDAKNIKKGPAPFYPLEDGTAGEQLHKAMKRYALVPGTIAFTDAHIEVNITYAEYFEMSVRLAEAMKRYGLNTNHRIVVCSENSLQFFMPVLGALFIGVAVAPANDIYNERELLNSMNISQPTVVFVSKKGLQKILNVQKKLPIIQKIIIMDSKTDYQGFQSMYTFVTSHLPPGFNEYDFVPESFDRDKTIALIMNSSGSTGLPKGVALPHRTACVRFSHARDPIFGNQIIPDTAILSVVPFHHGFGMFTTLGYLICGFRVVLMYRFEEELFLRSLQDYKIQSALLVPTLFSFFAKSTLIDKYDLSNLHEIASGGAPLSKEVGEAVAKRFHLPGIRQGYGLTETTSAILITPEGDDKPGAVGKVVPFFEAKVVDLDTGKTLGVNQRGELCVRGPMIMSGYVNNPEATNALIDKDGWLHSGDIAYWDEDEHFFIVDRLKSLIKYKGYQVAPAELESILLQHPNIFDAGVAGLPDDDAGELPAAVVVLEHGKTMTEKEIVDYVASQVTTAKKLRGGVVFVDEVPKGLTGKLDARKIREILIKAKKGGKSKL
Streptavidin (Streptomyces avidinii), sequence (P22629 whole entry, looked up): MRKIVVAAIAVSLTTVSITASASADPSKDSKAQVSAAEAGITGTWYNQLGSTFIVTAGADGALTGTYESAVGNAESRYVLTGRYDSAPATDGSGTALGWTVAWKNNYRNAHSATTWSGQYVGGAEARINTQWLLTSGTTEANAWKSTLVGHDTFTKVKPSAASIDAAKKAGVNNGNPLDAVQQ
Focal adhesion kinase 1 (Homo sapiens), sequence (Q05397 whole entry, looked up): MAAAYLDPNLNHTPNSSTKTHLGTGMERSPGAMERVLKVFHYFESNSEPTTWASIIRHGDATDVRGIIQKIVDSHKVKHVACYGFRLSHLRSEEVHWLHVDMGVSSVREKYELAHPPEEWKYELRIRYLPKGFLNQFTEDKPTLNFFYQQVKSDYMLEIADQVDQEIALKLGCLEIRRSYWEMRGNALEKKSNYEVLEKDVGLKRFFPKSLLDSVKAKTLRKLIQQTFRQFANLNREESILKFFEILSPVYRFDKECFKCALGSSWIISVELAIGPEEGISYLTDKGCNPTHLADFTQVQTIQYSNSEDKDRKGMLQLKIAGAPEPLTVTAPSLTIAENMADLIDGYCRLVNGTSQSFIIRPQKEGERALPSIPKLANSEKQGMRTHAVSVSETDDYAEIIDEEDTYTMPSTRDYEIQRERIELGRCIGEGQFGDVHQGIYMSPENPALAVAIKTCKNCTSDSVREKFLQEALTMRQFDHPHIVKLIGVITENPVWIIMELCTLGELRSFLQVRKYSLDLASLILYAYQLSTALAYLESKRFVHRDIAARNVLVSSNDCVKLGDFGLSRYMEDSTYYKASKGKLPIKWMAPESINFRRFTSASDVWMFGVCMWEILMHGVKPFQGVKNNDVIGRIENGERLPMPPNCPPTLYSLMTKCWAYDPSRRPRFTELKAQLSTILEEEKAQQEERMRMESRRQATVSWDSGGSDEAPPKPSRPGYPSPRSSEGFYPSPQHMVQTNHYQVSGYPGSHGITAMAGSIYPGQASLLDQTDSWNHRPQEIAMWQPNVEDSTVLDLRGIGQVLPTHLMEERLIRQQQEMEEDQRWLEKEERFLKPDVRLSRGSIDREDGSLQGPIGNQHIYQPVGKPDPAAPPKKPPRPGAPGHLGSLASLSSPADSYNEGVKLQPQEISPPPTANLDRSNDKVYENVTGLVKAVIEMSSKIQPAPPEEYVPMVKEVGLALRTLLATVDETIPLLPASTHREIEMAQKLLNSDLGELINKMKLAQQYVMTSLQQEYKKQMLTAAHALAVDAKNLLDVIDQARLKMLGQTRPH
Torsin-1A (Homo sapiens), sequence (O14656 whole entry, looked up): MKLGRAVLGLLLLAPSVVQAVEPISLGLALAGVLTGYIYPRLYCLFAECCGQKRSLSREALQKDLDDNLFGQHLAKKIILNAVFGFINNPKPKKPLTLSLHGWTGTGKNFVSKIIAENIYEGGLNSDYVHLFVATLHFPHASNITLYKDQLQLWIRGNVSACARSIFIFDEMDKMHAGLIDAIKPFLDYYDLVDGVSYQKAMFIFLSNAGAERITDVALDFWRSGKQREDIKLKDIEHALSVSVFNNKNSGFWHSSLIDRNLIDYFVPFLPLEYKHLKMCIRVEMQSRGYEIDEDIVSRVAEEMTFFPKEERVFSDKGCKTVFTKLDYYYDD
Follistatin (Homo sapiens), sequence (P19883 whole entry, looked up): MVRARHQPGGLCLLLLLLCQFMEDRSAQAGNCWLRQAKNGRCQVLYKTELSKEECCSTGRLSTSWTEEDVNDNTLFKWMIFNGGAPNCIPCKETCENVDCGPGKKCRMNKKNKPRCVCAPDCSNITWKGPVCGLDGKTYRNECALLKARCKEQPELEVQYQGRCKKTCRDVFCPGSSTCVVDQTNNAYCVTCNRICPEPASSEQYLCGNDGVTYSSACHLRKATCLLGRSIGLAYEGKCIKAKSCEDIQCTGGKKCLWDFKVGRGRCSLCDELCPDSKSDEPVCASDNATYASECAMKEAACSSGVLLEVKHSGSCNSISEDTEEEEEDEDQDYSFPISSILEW
Fibroblast growth factor 2 (Homo sapiens), sequence (P09038 whole entry, looked up): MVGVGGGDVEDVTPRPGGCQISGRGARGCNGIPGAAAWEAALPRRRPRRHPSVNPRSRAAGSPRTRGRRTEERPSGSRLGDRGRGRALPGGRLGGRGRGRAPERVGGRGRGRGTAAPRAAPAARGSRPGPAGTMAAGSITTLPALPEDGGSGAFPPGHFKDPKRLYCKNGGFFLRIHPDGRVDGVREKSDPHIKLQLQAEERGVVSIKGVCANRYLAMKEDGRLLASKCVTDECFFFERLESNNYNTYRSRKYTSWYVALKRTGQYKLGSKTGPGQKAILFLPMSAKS

| Structure (SMILES) | composite z-score [1] | composite z-score [2] | composite z-score [3] | composite z-score [4] | composite z-score [5] | composite z-score [6] | z-score [7] | composite z-score (Lefty1) | composite z-score [8] | z-score [9] | composite z-score [10] | z-score [11] | z-score [12] | z-score [13] | z-score [14] | composite z-score [15] | composite z-score [16] | composite z-score (Torsin-1A (Homo sapiens) [17]) | composite z-score (Torsin-1A (Homo sapiens) [18]) | composite z-score [19] |
| --- | --- | --- | --- | --- | --- | --- | --- | --- | --- | --- | --- | --- | --- | --- | --- | --- | --- | --- | --- | --- |
| COC(=O)[C@@]1(Cc2ccc(OC)cc2)[C@H]2c3cc(C(=O)N4CCCC4)n(Cc4ccc(C(F)(F)F)nc4)c3C[C@H]2CN1C(=O)c1ccccc1 | 1.4 | 1.22 | 1.14 | 0.683 | 0.0995 | -0.342 | 0.939 | 0.087 | 0.902 | -7.63 (inactive) | 0.426 | -2.36 (inactive) | 0.361 (inactive) | -0.372 (inactive) | 0.945 (inactive) | -0.012 | 0.225 | 0.866 | 0.52 | -0.246 |
| CCCCCCc1nc(Cc2cc(OC)c(OC)c(OC)c2)cc2c1[Si](C(C)C)(C(C)C)O[C@H]2c1ccccc1 | 0.0156 | 0.0994 | -0.148 | 0.146 | 0.571 | 0.675 | 0.216 | 0.845 | -0.17 | 0.555 (inactive) | -0.0493 | -2.1 (inactive) | 0.129 (inactive) | 0.367 (inactive) | 0.0748 (inactive) | 0.0406 | -0.154 | 0.128 | -0.155 | 1.19 |
| CC(C)C[C@@H]1NC(=O)[C@@H]2C[C@H](C(=O)NCCCCCCNC(=O)CS)[C@H](c3cccc(OCCO)c3)N2C1=O | 1.74 | 1.26 | 0.114 | 0.892 | 1.42 | 1.71 | -0.0497 | 1.44 | 0.875 | -0.986 (inactive) | 0.971 | 0.0734 (inactive) | -0.253 (inactive) | 0.688 (inactive) | 0.0025 (inactive) | 1.22 | 0.159 | 1.15 | 1.18 | 2.38 |
| Cc1ccccc1C(O)C1C=CC2C(=O)N(c3ccccc3)C(=O)C2N1Nc1ccccc1 (stereo not given) | 1.53 | 1.25 | 0.969 | 1.03 | 1.3 | 0.0635 | -0.128 | 0.55 | 1.33 | -0.818 (inactive) | 0.719 | -0.383 (inactive) | -1.18 (inactive) | 0.0501 (inactive) | 0.0163 (inactive) | 1.65 | 0.182 | -0.241 | 0.191 | 0.442 |
| COCCOC(=O)N1C(=O)[C@@]2(c3ccccc31)[C@H](C(=O)N1CCN(c3ncccn3)CC1)[C@H]1C(=O)O[C@H](c3ccccc3)[C@H](c3ccccc3)N1[C@@H]2c1ccccc1OCCO | 0.724 | 1.18 | 0.382 | 0.867 | 1.15 | 0.606 | -0.531 | 1.02 | 0.272 | -0.0896 (inactive) | 0.404 | -4.29 (inactive) | -1.51 (inactive) | -2.11 (inactive) | -0.885 (inactive) | 0.631 | -0.0323 | 0.545 | 0.0291 | 1.53 |
| O=C(NC1CC1)[C@@H]1c2ccccc2C(=O)N(CC23CC4CC(CC(C4)C2)C3)[C@H]1c1ccc(CO)cc1 | 1.17 | 1.12 | 0.476 | 0.919 | 1.44 | 1.28 | 0.0467 | 1.33 | 0.33 | 0.7 (inactive) | 0.659 | -1.29 (inactive) | -0.88 (inactive) | 0.0026 (inactive) | -0.049 (inactive) | 0.189 | 0.0697 | 0.197 | 0.833 | 1.88 |
| CCOC(=O)C1=CCC(c2cc3ccccc3[nH]2)N(CCN2CC(C(=O)OCC)=CCC2c2cc3ccccc3[nH]2)C1 (stereo not given) | 1.65 | 1.22 | 0.142 | 0.974 | 0.748 | 0.0905 | -1.43 | 0.24 | 1 | 1.77 (inactive) | 0.125 | -1.74 (inactive) | -1.85 (inactive) | -0.275 (inactive) | -0.684 (inactive) | 0.428 | 0.162 | 0.0418 | 0.104 | 0.54 |
| CCOC(=O)C1=CC[C@@H](c2ccc(OC)cc2)N(S(=O)(=O)c2ccc(C)cc2)[C@H]1c1ccc(C)cc1 | 1.23 | 1.18 | 0.389 | 0.844 | 0.633 | -0.0931 | 3.2 | 0.333 | 0.803 | 1.1 (inactive) | 0.151 | -2.4 (inactive) | 0.12 (inactive) | -0.415 (inactive) | -0.24 (inactive) | 0.778 | 0.1 | -0.414 | 0.308 | -0.625 |
| CCCNC(=O)[C@@]1(Sc2ccc(C)cc2)CC(=O)N(Cc2ccccc2Cl)[C@@H]1c1ccc(CO)cc1I | 0.977 | -0.157 | 0.313 | 0.22 | -0.328 | -1.08 | 0.685 | -0.896 | 0.202 | 0.718 (inactive) | -0.618 | -1.23 (inactive) | 0.0611 (inactive) | 0.479 (inactive) | 1.44 (inactive) | -0.255 | 0.216 | -1.61 | -1.42 | -0.537 |
| C=CCOC(=O)[C@@H]1[C@H]2C(=O)O[C@H](c3ccccc3)[C@H](c3ccccc3)N2[C@H](c2ccc(OCCOC(=O)[C@H]3C[C@H]4C(=O)NCC(=O)N4[C@H]3c3cccc(OCCO)c3)cc2)[C@@]12C(=O)Nc1ccc(I)cc12 | 2.5 | 1.19 | 0.919 | 0.438 | 1.38 | 1.64 | -1.09 | 1.34 | 0.734 | -1.06 (inactive) | 0.569 | -0.357 (inactive) | -0.71 (inactive) | -0.264 (inactive) | -0.0891 (inactive) | 0.808 | 0.0228 | 0.724 | 0.702 | 1.88 |
